# According to ChEMBL document CHEMBL3988442, “University of Dundee, Small-Polar-MMV Screening Library” (2021):
# In all, about 66,000 compounds went through this assay and about 960 (1.5%) showed an effect of 50% or more. The sample as a whole holds a higher share of strong results than the screen did.
# System: Trypanosoma brucei
# Assay: Trypanosoma brucei 72 hour study
# Type: functional, organism-based
# Design: scale not given: in the data most compounds retested in dose-response had high values
smiles,measurement,setting,value
CCOC1CCCN(C(=O)c2nn(-c3ccccc3F)cc2O)C1 (stereo not given),Percent Effect,"30.3 µM, […]",-12.09%
CSc1ccccc1C(=O)N1C[C@H]2CC[C@@H]1CN(C(=O)N(C)C)C2,Percent Effect,"30 µM, 30.03 µM",-19.87%
O=C(O)C(F)(F)F.O=C([C@H]1CC[C@@H]2[C@@H](CCN2C2CCCC2)O1)N1CCOCC1,Percent Effect,"30.3 µM, […]",3.599%
Cc1ccc(CN2CCC3(CCC3NC(=O)c3ccn(C)c3)CC2)s1.O=C(O)C(F)(F)F (stereo not given),Percent Effect,"30 µM, 30.03 µM",-8.436%
COc1c(CNCCNC(=O)c2ccccc2)c(C)nn1C.Cl,Percent Effect,"30.3 µM, […]",-11.06%
CCN(C)S(=O)(=O)NCC(O)c1c(Cl)cccc1Cl (stereo not given),Percent Effect,"30 µM, 30.03 µM",-61.52%
CSc1ncc(C(=O)N2CCN(c3ccccc3C)CC2C)cn1 (stereo not given),Percent Effect,"30.3 µM, […]",-20.66%
Cc1ccccc1N1CCN(C(=O)c2cscn2)C(C)C1 (stereo not given),Percent Effect,"30.3 µM, […]",-44.71%
Cc1ccccc1N1CCN(C(=O)c2ccc[nH]2)C(C)C1 (stereo not given),Percent Effect,"30 µM, 30.03 µM",53.58%
CNc1cc(C(=O)NCCC2=CSC3=NCCCN23)ccn1,Percent Effect,"30.3 µM, […]",4.45%
Cc1cc(C)n(CC2CCCCN2C(=O)c2ccc3c(c2)COC3)n1 (stereo not given),Percent Effect,10 µM,-3.538%
same,Percent Effect,"30.3 µM, […]",12.9%
O=C(CN1CCC(c2cc(=O)n3c(n2)CCCCC3)C1)N1CCCCC1.O=C(O)CC(O)(CC(=O)O)C(=O)O (stereo not given),Percent Effect,"30.3 µM, […]",-90.53%
CCC(Nc1nnnn1-c1ccccc1)C(=O)NC1CCSCC1 (stereo not given),Percent Effect,"30 µM, 30.03 µM",-25.42%
CC1(C)Cc2c(cnn2-c2ccccc2)C(NC2CCSCC2)C1 (stereo not given),Percent Effect,"30 µM, 30.03 µM",82.22%
CS(=O)(=O)NC(=O)c1nnn(-c2cccc(F)c2)c1C1CC1,Percent Effect,"30.3 µM, […]",-19.55%
Cc1nn(-c2ccccc2)c(C)c1CNC(=O)NC1CC1,Percent Effect,"30 µM, 30.03 µM",-13.2%
CC(=O)NC1CC(C)(C)Cc2c1cnn2-c1cccc(F)c1 (stereo not given),Percent Effect,"30 µM, 30.03 µM",-59.29%
CC1(C)Cc2c(cnn2-c2cccc(F)c2)C(NC2CCSCC2)C1 (stereo not given),Percent Effect,"30 µM, 30.03 µM",99.5%
O=C(O)C(F)(F)F.O=C(O)C(F)(F)F.c1ccc(CN2CC[C@@H]3O[C@@H](COCC4CCOCC4)CC[C@@H]32)nc1,Percent Effect,"30 µM, 30.03 µM",11.6%
Nc1ccnc(N2C[C@@H]3CC[C@H](C2)N(CC2CCC2)C3=O)n1,Percent Effect,"30 µM, 30.03 µM",-6.843%
COc1ncccc1CN1CC[C@]2(C[C@@H](OCc3ccccn3)CO2)C1.O=C(O)C(F)(F)F.O=C(O)C(F)(F)F.O=C(O)C(F)(F)F,Percent Effect,"30 µM, 30.03 µM",2.267%
CCSc1ccc(C(=O)N2CC[C@](O)(CC)[C@H](O)C2)s1,Percent Effect,"30.3 µM, […]",-1.451%
OC1(CN2CCC(Oc3cccc(C(F)(F)F)c3)CC2)CCNC1 (stereo not given),Percent Effect,"30 µM, 30.03 µM",92%
O=C(c1cccnc1)N1CCC(Oc2cccc(C(F)(F)F)c2)CC1,Percent Effect,"30.3 µM, […]",6.021%
